Screening data: PubChem BioAssay, National Center for Advancing Translational Sciences (NCATS)
The list is not random: actives were taken first. Their share in the collection is about 10%.
GPT2 inh – inhibitors of human GPT2 alanine aminotransferase; Recombinant GPT2, coupled pyruvate oxidase/HRP Amplex Red fluorescence; Potency, µM (titrated, usually from 57.7 µM), without a hit: at the top dose activity change, negative = inhibition, most hits filed as inhibitors; AID 1671188; Q8TD30; hit rate 0.25% among 100,000; also: nearly all actives have a fitted effect of over 60% in size
Target sequence (Q8TD30 whole entry, looked up): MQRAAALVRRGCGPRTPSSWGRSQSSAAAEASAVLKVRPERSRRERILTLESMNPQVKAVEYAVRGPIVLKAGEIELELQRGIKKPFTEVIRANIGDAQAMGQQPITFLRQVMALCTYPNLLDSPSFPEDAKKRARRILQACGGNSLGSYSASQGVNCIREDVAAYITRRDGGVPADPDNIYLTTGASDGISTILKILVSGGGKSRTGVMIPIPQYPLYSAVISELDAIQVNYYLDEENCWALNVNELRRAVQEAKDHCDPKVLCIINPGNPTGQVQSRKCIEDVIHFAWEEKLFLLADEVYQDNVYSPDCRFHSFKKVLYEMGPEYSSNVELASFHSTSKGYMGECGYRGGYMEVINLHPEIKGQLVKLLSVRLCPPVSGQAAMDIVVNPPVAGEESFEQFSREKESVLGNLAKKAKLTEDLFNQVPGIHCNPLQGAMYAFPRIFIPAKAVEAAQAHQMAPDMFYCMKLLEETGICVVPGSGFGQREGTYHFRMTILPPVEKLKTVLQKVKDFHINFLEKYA
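GPT2 10ng/uL, a-KG 250uM, L-Ala 2mM, HEPES pH7.5 + 0.0001% Tween; 30 min RT. Then Amplex mix (PO/HRP/ThPP), 30 min RT dark, fluorescence. AOA 50uM used as positive control.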
FLuc inh – blocks purified firefly luciferase enzyme activity; hit rate 2.5% among 76,000; P08659; purified P. pyralis luciferase, luminescence, biochemical; Potency, µM (highest dose often 115 µM), usual class: inhibitors; also: nearly all actives have a fitted effect of over 65% in size
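Biochemical qHTS: compound (6-point titration) added to 10uM D-luciferin plus 10uM ATP in Tris acetate pH 7.5 buffer with Mg, Tween-20 and BSA, then purified enzyme at 10nM; light output imaged.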
NPR1 antag – blocks ANP-stimulated signaling of human Npr1 receptor; P16066; HEK293 hNpr1 GloSensor cGMP, ANP-stimulated luminescence; Potency, µM (series often up to 46.3 µM), for inactives: at the highest dose activity change, negative = inhibition, usual class: inhibitors; hit rate 1.6% among 76,000; calls by dose curve; also: nearly all actives have a fitted effect of over 60% in size
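HEK293 cells stably expressing human Npr1 and cGMP GloSensor pGS-40F, loaded 2 h with 2% GloSensor reagent, given compound 30 min at room temperature. Luminescence read before and 20 min after 0.1 nM hNppA.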
HEK cytotox – kills HEK 293 cells. HEK 293 viability, ATP luminescence (CellTiter-Glo), 48-72 h. Potency, µM (series often up to 115 µM), for the others: at the top dose activity change, negative = cytotoxicity, most hits filed as inhibitors. hit rate 6.6% among 94,000. AID 1345083; also: nearly all actives have a fitted effect of over 60% in size
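ATP-coupled CellTiter-Glo luminescence served as viability read-out, recorded 10 min after reagent addition at room temperature. HEK 293 cells, 250 cells/well, had been incubated with pintool-transferred compound for 48 or 72 hr at 37 degree Celsius.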
3T3 cytotox – kills NIH 3T3 cells; NIH 3T3 viability, CellTiter-Glo ATP luminescence, 48-72 h; Potency, µM (highest dose often 96.7 µM), inactives show top-dose activity change, negative = cytotoxicity, hits mostly inhibitors; hit rate 4.3% among 94,000; also: nearly all actives have a fitted effect of over 55% in size
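First NIH 3T3 cells are plated at 400 cells/well; next compound is pinned in; then plates incubate 48 or 72 hr at 37 °C; finally CellTiter-Glo is added and luminescence read after 10 min.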
* marks the source's active call; other numbers are inactive results; i = inactive; ? = inconclusive; . = no result given; [ ] = remark or other dose. Unless noted, calls follow the shape of the dose curve; as a rule, active = well fitted curve in the direction sought with a large enough effect; inconclusive = small, poorly fitted or top-dose-only effect, or another doubt; inactive = no such curve, though single readings can be large; an effect the other way counts as inactive or inconclusive. % is scaled to controls: 0 for no effect and ±100 for the full control effect; potency is read from the fitted curve at half-maximal effect.

SMILES	GPT2 inh	FLuc inh	NPR1 antag	HEK cytotox	3T3 cytotox
Cc1noc(C)c1CC(=O)NC1CCCc2c1[nH]c1ccc(F)cc21 (configuration not stated)	-0.5%	i	-3.7%	?	?
COc1ccc(Nc2ccnc(N3CCCC(C(=O)NCCCc4ccccc4)C3)n2)cc1 (configuration not stated)	-8.1%	.	.	22.4µM*	?
COc1ccc(-c2noc([C@@H]3Cc4nc[nH]c4CN3C(=O)Nc3ccc(C)cc3)n2)cc1	?	17.8µM*	?	?	?
CC(C)(C)c1ccc(C(=O)N2CCC(c3n[nH]c(=O)n3-c3ccccc3)CC2)cc1	i	i	0.0%	?	-25.8%
CN(C)C(=O)c1cccnc1OC1CCN(S(=O)(=O)Cc2ccc(Cl)cc2)C1 (configuration not stated)	-2.7%	i	-7.9%	?	-11.3%
COc1ccc(Nc2cc(-c3cccs3)nc3c(C)noc23)cc1OC	?	i	-20.6%[70.6 µM]	63.1µM*	44.7µM*
CN(C(=O)C1C2C(=O)N(C3CCCCCC3)C[C@@]23C=C[C@@H]1O3)C1CCSCC1 (some centres not stated)	?	i	3.5%	-5.7%	-2.6%
CCN(CC)C(=O)N1CCC(c2noc(COc3ccc(F)cc3)n2)C1 (configuration not stated)	1.4%	.	.	44.7µM*	?
COc1ccc(C(C)NC(=O)C2CCN(C(=O)c3ncn4c3COC(c3ccccc3)C4)CC2)cc1 (configuration not stated)	4.1%	28.2µM*	-12.3%	-6.2%	-13.5%
CN(C)CCNC(=O)c1nc2nc(-c3ccccc3)c(-c3ccccc3O)cc2n1C	2.9%[88.5 µM]	i	?	?	79.4µM*
COCCN1C(=O)[C@@H]2C[C@@H](CN2Cc2ccc3ccccc3n2)Oc2ccccc21	-17.5%[88.5 µM]	?	-15.7%[70.6 µM]	?	100µM*
CC1(C)C(=O)N(Cc2ccccc2)[C@H]2CN(CC3CCOC3)C[C@H]2[S+]1(=O)[O-] (some centres not stated)	3.7%[88.5 µM]	i	4.5%[70.6 µM]	i	89.1µM*
CC(C)c1noc(CC2CCN(C(=O)c3ccc(F)cc3Cl)CC2)n1	i	i	?	?	i
O=C(c1ccccc1F)N1CCc2nc(C3CC3)nc(-c3ccc(O)cc3)c2CC1	i	i	-1.1%	?	-12.7%
O=C(O)c1cccc(-c2ncccn2)c1	-11.5%[88.5 µM]	.	.	4.6%[230 µM]	2.9%[174 µM]
COc1cccc(CC(=O)N2CCC3(CC2)CC(Cc2nc(-c4ccncc4)no2)CCO3)c1 (configuration not stated)	-2.1%	i	?	39.8µM*	?
CNC(=O)[C@H]1C[C@H](Oc2ccccc2)CN1C(=O)c1ccc(Cc2c(C)noc2C)o1	i	?	4.5%	1.0%	i
COc1ccc(-c2ccc(C(=O)NC3CC3)cc2)nn1	.	.	.	89.1µM*	?
CC(C)CNC(=O)c1cc(-c2ccccc2F)cc2c1OCCN2Cc1cccnc1	-14.4%[88.5 µM]	i	-23.9%[70.6 µM]	50.1µM*	44.7µM*
CN1C[C@H](C(=O)N2CCN(c3ccccn3)CC2)C[C@H]1c1cccc(C(F)(F)F)c1	-11.4%[88.5 µM]	i	-28.0%[70.6 µM]	89.1µM*	?
CN(C)C1CCN(Cc2cc3cc4c(cc3nc2-c2ccc(Cl)cc2)OCO4)C1 (configuration not stated)	-17.9%	28.2µM*	-11.0%	?	?
COC(=O)[C@@H]1Cc2c([nH]c3ccccc23)[C@H]2C[C@@H](NCCc3cnc[nH]3)C[C@@H](c3cccc(Cl)c3)N21	-4.0%	i	0.0%	28.2µM*	?
CC1(C(=O)NCCc2ccc(F)cc2)CCOCC1	i	.	.	3.8%[172 µM]	-3.6%[138 µM]
Fc1ccc(-c2noc([C@@H]3Cc4nc[nH]c4CN3Cc3ccccc3)n2)cc1Cl	i	i	-26.4%[70.6 µM]	70.8µM*	70.8µM*
Cc1cc(N2CCN(Cc3nc(-c4cccc(Cl)c4)no3)CC2)cc(C)n1	i	i	-12.4%	39.8µM*	22.4µM*
SMILES	GPT2 inh	FLuc inh	NPR1 antag	HEK cytotox	3T3 cytotox
Cn1cc(-c2cnc3[nH]cc(CC(=O)Nc4cccc(F)c4)c3c2)cn1	i	i	-22.9%[70.6 µM]	44.7µM*	?
COc1ccc(NC(=O)N2Cc3[nH]cnc3C[C@H]2c2nc(-c3ccc(C(F)(F)F)cc3)no2)cc1	-12.5%	?	-4.0%	?	?
COc1ccc(CC(=O)NC2CCN(c3nccc(Nc4ccc(OC)cc4)n3)CC2)cc1	i	.	.	39.8µM*	35.5µM*
CCCCCC(=O)N1C[C@@H](C(=O)OCC)[C@@H]2Oc3c(C)cccc3[C@@H]21	.	.	.	-30.5%	?
O=C(c1ccc(F)cc1F)N1CCC(Cc2nc(-c3cnccn3)no2)CC1	i	i	-2.3%	-6.1%	-9.0%
COc1ccc(CN2CCn3nc(CCC(=O)O)cc3C2)cc1O	1.1%[11.5 µM]	i	0.4%	4.2%	1.1%
COCC(=O)N1CCCC(c2cc(N3CCOCC3)nc(C)n2)C1 (configuration not stated)	i[11.5 µM]	i	4.2%	i	4.1%
O=C(N[C@H]1CCN2C(=O)c3cc(-c4ccsc4)ccc3NC(=O)[C@H]12)c1cccc(F)c1	?	i	-9.7%	-12.4%	-19.1%
CN1CCN(c2nc(C(=O)NC(C)(C)C)cs2)CC1	-7.6%	i	5.5%	3.6%	-12.4%
CCC(=O)N1CCc2c(C(=O)NCc3ccccc3F)cccc21	i	i	-2.6%	-5.1%	?
CSc1ccc(-c2cccc(C(=O)NCCNC(=O)c3ccccc3C)c2)cc1	-20.7%	.	.	25.1µM*	-42.3%
CN1CCN(c2ccc(-c3noc([C@@H]4CCCN4CCCc4ccccc4)n3)cn2)CC1	-3.8%[88.5 µM]	i	4.0%[70.6 µM]	?	39.8µM*
COc1cc(C)c2c(c1C)C[C@H](C(C)C(=O)NCc1cccs1)CC2 (some centres not stated)	i	i	-8.6%[70.6 µM]	?	35.5µM*
CC1(C)[C@H](Cc2cc(COc3ccccc3)on2)C[C@@H]1NC(=O)Cc1ccccc1	0.0%[88.5 µM]	i	?	56.2µM*	56.2µM*
COCC(=O)NCc1cc2n(n1)CCCN(Cc1cc3ccccc3s1)C2	i	i	0.6%	20µM*	?
CCc1nc2c(c(-c3ccc(Cl)cc3)n1)CN(Cc1ccc(C)cc1)CC2	i	i	-0.9%	?	25.1µM*
COc1ccc(N2CC3(COCC2=O)CN(c2ccc(C(F)(F)F)cn2)C3)cn1	-10.4%[88.5 µM]	i	0.8%[70.6 µM]	-19.9%[172 µM]	39.8µM*
CCCc1noc(-c2cn(C3CCN(C(=O)Cc4cccc(OC)c4)CC3)nn2)n1	i	i	-24.0%	?	?
